AID923 – qHTS Assay for Allosteric/Competitive Inhibitors of Caspase-1: Spectroscopic Profiling in AFC Spectral Region; compound fluorescence, AFC spectral region (405/520 nm); Potency, µM (titrated, usually from 57.5 µM), usual class: activators; hit rate 1.1% among 75,000; AID 923, 2007
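Compound autofluorescence profiled at 405 nm ex/520 nm em during kinetic caspase 1 run (50 nM enzyme, 5 uM Ac-WEHD-AFC, HEPES pH 7.5, 10 mM DTT). Titration up to 57 uM; baseline from regression intercept, normalized to AFC standard curve.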
HADH2 inhib – HADH2 (human) dehydrogenase inhibition. Q99714. recombinant HADH2, NADH fluorescence, beta-hydroxybutyryl-CoA. Potency, µM (highest dose often 57.1 µM), usual class: inhibitors. hit rate 3.4% among 73,000; note: nearly all actives have a fitted effect of over 60% in size
Target sequence (Q99714 whole entry, looked up, one chain of several): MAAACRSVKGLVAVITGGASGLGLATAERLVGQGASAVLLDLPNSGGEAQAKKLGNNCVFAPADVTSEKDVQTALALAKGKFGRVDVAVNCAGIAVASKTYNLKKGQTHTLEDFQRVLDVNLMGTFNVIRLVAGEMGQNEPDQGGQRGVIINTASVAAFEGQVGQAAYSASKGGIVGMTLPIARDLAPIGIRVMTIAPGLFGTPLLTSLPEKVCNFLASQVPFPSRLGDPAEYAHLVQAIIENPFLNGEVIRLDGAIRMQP
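Read-out: 360 nm excitation, 450 nm emission, kinetic over 4 min. Conditions: His-tagged human HADH2 20 nM, pH 9.0 Tris with Tween-20, 1 mM NAD+, 90 uM beta-hydroxybutyryl-CoA.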
A350 autofl – A350 region autofluorescence. hit rate 11% among 59,000. Compound autofluorescence, 340/450 nm, Alexa 350 dye-equivalents; stronger effect = higher value. AID 590. max dye-equivalent concentration, M; in the data active = max dye-equivalent concentration above about 10 nM; inconclusive = mostly about 1.1 nM to 9.6 nM
4-MU autofl – compounds fluorescent in 4-MU spectral region; compound autofluorescence, 340/450 nm, 4-MU equivalents; stronger effect = higher value; max dye-equivalent concentration, M; hit rate 11% among 59,000; AID 589; in the data active = max dye-equivalent concentration above about 10 nM; inconclusive = mostly about 1.1 nM to 9.6 nM
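Intrinsic fluorescence at 340/450 nm (ex/em) was read after 15 min at room temperature in pH 8.0, 100 mM Tris. Each compound concentration expressed as 4-MU-equivalent concentration from a six-point 4-MU standard series on each plate.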
HSD17B inhib – HSD17B dehydrogenase inhibition. recombinant HSD17B10, NADH fluorescence kinetic. AID 893. hit rate 7.6% among 75,000. Potency, µM (highest dose often 57.1 µM), most hits filed as inhibitors;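 note: the protocol describes HADH2 (HSD17B10) and not the HSD17B4 of the title; nearly all actives have a fitted effect of over 70% in size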
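Enzyme plus compound, 15 min room temperature; substrate mix added (NAD+ 1 mM, beta-hydroxybutyryl-CoA 90 uM final); plates read kinetically for NADH fluorescence. HADH2 was His-tagged, E. coli-derived, 20 nM.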
Each line names hits and unclear results; the compound was inactive in the other large screens. Compounds with a hit are over-represented: about 13% of the library has one in this group of screens. Unless noted, calls come from the whole dose curve; as a rule, active = well fitted curve in the direction sought with a large enough effect; inconclusive = small, poorly fitted or top-dose-only effect, or another doubt; inactive = no such curve, though single readings can be large; an effect the other way counts as inactive or inconclusive.

COc1ccc(OC2C=CC(c3ccccc3)OC2CO)c(C(C)(C)C)c1 (configuration not stated)	none (no result: A350 autofl, 4-MU autofl)
Cc1ccc(CC(NC(=O)c2ccccc2)C(=O)N2CCCC2C(=O)O)cc1 (configuration not stated)	none
NC(=S)c1ccc[n+]([C@@H]2O[C@@H](COP(=O)([O-])OP(=O)(O)OC[C@@H]3O[C@@H](n4cnc5c(N)ncnc54)[C@@H](OP(=O)(O)O)[C@H]3O)[C@@H](O)[C@H]2O)c1	HADH2 inhib inconclusive, A350 autofl inconclusive, 4-MU autofl inconclusive
Fc1ccc(-c2nnc3ccc(N4CCCC4)nn23)cc1	HSD17B inhib 25µM (no result: A350 autofl, 4-MU autofl)
CC1CCCC(C(=O)O)N1C(=O)CCSC(=O)c1ccccc1 (configuration not stated)	A350 autofl 3e-08M, 4-MU autofl 2.5e-08M
CCCCOc1ccc(C(=O)O)cc1	none
CN1/C(=C/C=N/n2cnnc2)C(C)(C)c2ccccc21	A350 autofl 7.3e-08M, 4-MU autofl 8.1e-08M, HSD17B inhib inconclusive
Cc1cc(OCC(=O)N2CCCC2)ccc1Cl	none (no result: A350 autofl, 4-MU autofl)
COc1ccc(NC(=O)N(CCN2CCCC2)Cc2cc3cc(OC)c(OC)cc3[nH]c2=O)cc1	A350 autofl 3.8e-08M, 4-MU autofl 3.9e-08M, HSD17B inhib inconclusive
O=C(O)c1cc(-c2ccco2)nc2ccc(Br)cc12	HADH2 inhib 13µM, A350 autofl 1.5e-07M, 4-MU autofl 1.4e-07M, HSD17B inhib 16µM
Cc1nnc(NC(=O)C(C)Oc2ccc3c(C)cc(=O)oc3c2)s1 (configuration not stated)	HSD17B inhib inconclusive
N[C@H](C(=O)O)C1[C@H](C(=O)O)[C@H]1C(=O)O (some centres not stated)	none (no result: A350 autofl, 4-MU autofl)
COC(=O)c1ccc2c(=O)n(Cc3ccc4c(c3)OCO4)c(SCC(=O)N3CCCC3)nc2c1	A350 autofl 1.6e-08M, 4-MU autofl inconclusive
COc1ccc2c(c1)c(=O)oc1cc(OCC(=O)NC3CC3)ccc12	A350 autofl 1.2e-07M, 4-MU autofl 1e-07M, HSD17B inhib 13µM
COc1ccc(-c2nnc3ccc(SCC(=O)N4CCN(c5ccccc5)CC4)nn23)cc1	HADH2 inhib inconclusive, A350 autofl 1.7e-08M, 4-MU autofl 1.3e-08M
Cc1ccc(C)c2[nH]c(=O)c(CN(CCCN(C)C)C(=O)NCc3ccccc3)cc12	A350 autofl 1.2e-08M, 4-MU autofl inconclusive, HSD17B inhib inconclusive
O=C1[C@H]2CCn3c(=O)n(-c4ccccc4)c(=O)n3[C@H]2[C@H](O)[C@H]2O[C@@H]12	none (no result: A350 autofl, 4-MU autofl)
CO[C@@H]1/C=C\CC(=O)N2CCC[C@@H]2C(=O)OC[C@H](C)C(=O)OC[C@H]1C	none (no result: A350 autofl, 4-MU autofl)
COc1cc2nc(NC(=O)c3ccc(Cl)cc3)[nH]c(=O)c2cc1OC	A350 autofl 1.6e-07M, 4-MU autofl 1.8e-07M
COc1ccc2oc(=O)c(C(=O)N3CCN(c4ccc(F)cc4)CC3)cc2c1	A350 autofl 1.2e-08M, 4-MU autofl 1.1e-08M
O=C(Nc1ccc(F)cc1)NC1CCN(Cc2nnnn2Cc2ccco2)CC1	HSD17B inhib 25µM
COc1ccc(CNC(=O)NCc2ccc(OC)c(OC)c2)cc1OC	none
CC(=O)COc1ccc2c3c(c(=O)oc2c1)CCCC3	A350 autofl 4.1e-08M, 4-MU autofl 3.1e-08M, HSD17B inhib 25µM
COCC(=O)N1CCC2(CC1)CCN(c1ccccc1)CC2	none
CC(C)=CCSc1nnc([C@@H](NC(=O)OC(C)(C)C)C(C)C)o1	A350 autofl 3.1e-08M, 4-MU autofl 2.6e-08M
CCC(=O)N(Cc1cc2ccccc2[nH]c1=O)C(C)C	none
CN(C)c1ccnc2sc3c(=O)n(-c4ccccc4)cnc3c12	A350 autofl 4.7e-08M, 4-MU autofl 4.5e-08M
Cc1c(NC(=O)CN2c3cccc4cccc(c34)S2(=O)=O)c(=O)n(-c2ccccc2)n1C	HADH2 inhib inconclusive, A350 autofl 7.4e-08M, 4-MU autofl 7.4e-08M, HSD17B inhib inconclusive
c1cn(-c2ccnc(-c3ccc4c(c3)OCO4)n2)cn1	none
COc1ccc(OC)c(NC(=O)CN2C(=O)c3ccccc3S2(=O)=O)c1	none (no result: A350 autofl, 4-MU autofl)
COc1ccc(NC(=O)c2cc(-c3ccc(C)o3)nc3ccccc23)cc1OC	A350 autofl 5e-08M, 4-MU autofl 4.4e-08M, HSD17B inhib inconclusive
C#C[C@@]1(O)CC[C@@H]2[C@@H]3CCC4=C(CCC(=O)C4)[C@H]3CC[C@]21C	A350 autofl 8.1e-08M, 4-MU autofl 6.8e-08M
CC(=O)O[C@H]1CC[C@]2(C)C(=CC[C@H]3[C@H]4C[C@H]5O[C@]6(CC[C@H](C)CN6)[C@H](C)[C@@H]5[C@]4(C)CC[C@@H]32)C1	none
COc1ccc(NC(=O)N(Cc2cc3cc(OC)ccc3[nH]c2=O)CC2CCCO2)cc1 (configuration not stated)	A350 autofl 5.4e-08M, 4-MU autofl 5.4e-08M, HSD17B inhib 32µM
O=C(CSc1ccc2nnc(-c3ccccc3)n2n1)N1CCN(c2ccccc2)CC1	none (no result: A350 autofl, 4-MU autofl)
COc1ccc(COC(=O)N/N=C2/C[C@@H](O)[C@@H](O)[C@@H]3[C@@H]4C(=O)N(C[C@@H]5CCCO5)C(=O)[C@H]4CC[C@@H]23)cc1	none (no result: A350 autofl, 4-MU autofl)
Cc1cnc(CNc2nc(-c3cccc(NS(C)(=O)=O)c3)nc3ccccc23)cn1	none
O=C(NCc1ccco1)c1ccc2c(=O)n(Cc3ccco3)c(SCC(=O)N3CCCC3)nc2c1	none
O=C(NCc1ccccc1)N(Cc1cc2cc3c(cc2[nH]c1=O)OCO3)CC1CCCO1 (configuration not stated)	HADH2 inhib inconclusive, A350 autofl 3.1e-07M, 4-MU autofl 3.6e-07M, HSD17B inhib 25µM
O=C(O)C1CCN(C(=O)COc2ccc3c4c(c(=O)oc3c2)CCC4)CC1	HADH2 inhib 32µM, A350 autofl 2.7e-07M, 4-MU autofl 2.1e-07M, HSD17B inhib 32µM
CC(=O)C1=C(O)C(=O)N(c2ccc(Br)cn2)C1c1ccccc1F (configuration not stated)	A350 autofl 1.1e-08M, 4-MU autofl 1e-08M (no result: AID923, HADH2 inhib, HSD17B inhib)
COC(=O)c1ccccc1S(=O)(=O)N(Cc1cc2ccc(OC)cc2[nH]c1=O)CC1CCCO1 (configuration not stated)	HSD17B inhib inconclusive
CC(=O)C(C)Oc1ccc2c3c(c(=O)oc2c1)CCCCC3 (configuration not stated)	HADH2 inhib 20µM, A350 autofl 4.6e-08M, 4-MU autofl 5.1e-08M, HSD17B inhib 25µM
O=C(CSc1ccc2nnc(-c3ccc(F)cc3)n2n1)N1CCCCC1	HADH2 inhib inconclusive, A350 autofl inconclusive, 4-MU autofl inconclusive
COc1ccc(-n2nc(C(=O)N3CCN(c4ccc(F)cc4)CC3)c3ccccc3c2=O)c(OC)c1	none
CC(C)CNC(=O)COc1ccc2c3c(c(=O)oc2c1)CCC3	HADH2 inhib inconclusive, A350 autofl inconclusive, 4-MU autofl inconclusive, HSD17B inhib 13µM
COc1ccc(N(Cc2cc3ccccc3[nH]c2=O)C(=O)C2CCCO2)cc1 (configuration not stated)	none
